Assay outcomes: PubChem, National Center for Advancing Translational Sciences (NCATS)
Bst PK mod – pyruvate kinase (B. stearothermophilus) modulation | purified pyruvate kinase, luminescence ATP production; ribose 5-phosphate activator present at AC10 | Potency, µM | actives 1.2% (n = 51,000) | AID 361; in the data active = potency below about 11 µM; inconclusive = mostly about 12 µM to 25 µM;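 the screen sought inhibitors and activators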;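 note: scaled between full activation by ribose 5 phosphate and full inhibition by luteolin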
GBA activity – human lysosomal glucosylceramidase modulation; purified enzyme, resorufin glucoside fluorescence (screen aimed at inhibitors), 20 min; P04062; actives 1.1% (n = 48,000); Potency, µM; in the data active = potency below about 15 µM; inconclusive = mostly about 16 µM to 33 µM;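 note: the screen sought inhibitors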
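Normal human glucocerebrosidase (0.2 nM final) was assayed with resorufin β-D-glucopyranoside (30 uM final) in 50mM citric acid/KH2PO4, 10mM sodium taurocholate, 0.01% tween-20, pH 5.9. Compounds were titrated; fluorescence (Ex 548, Em 600) read after 20 min at RT.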
Luciferase inh – firefly luciferase inhibition | P08659 | purified firefly luciferase, luminescence, 8 min | Potency, µM (series often up to 57.1 µM), without a hit: at the top dose activity change, negative = inhibition, usual class: inhibitors | actives 2.2% (n = 72,000) | AID 411; active = well fitted inhibition curve with a large enough effect; inconclusive = small, poorly fitted or top-dose-only effect; note: % is set by controls: 0 for no effect and ±100 for the full control effect; nearly all actives have a fitted effect of over 40% in size
Target sequence (P08659 whole entry, looked up): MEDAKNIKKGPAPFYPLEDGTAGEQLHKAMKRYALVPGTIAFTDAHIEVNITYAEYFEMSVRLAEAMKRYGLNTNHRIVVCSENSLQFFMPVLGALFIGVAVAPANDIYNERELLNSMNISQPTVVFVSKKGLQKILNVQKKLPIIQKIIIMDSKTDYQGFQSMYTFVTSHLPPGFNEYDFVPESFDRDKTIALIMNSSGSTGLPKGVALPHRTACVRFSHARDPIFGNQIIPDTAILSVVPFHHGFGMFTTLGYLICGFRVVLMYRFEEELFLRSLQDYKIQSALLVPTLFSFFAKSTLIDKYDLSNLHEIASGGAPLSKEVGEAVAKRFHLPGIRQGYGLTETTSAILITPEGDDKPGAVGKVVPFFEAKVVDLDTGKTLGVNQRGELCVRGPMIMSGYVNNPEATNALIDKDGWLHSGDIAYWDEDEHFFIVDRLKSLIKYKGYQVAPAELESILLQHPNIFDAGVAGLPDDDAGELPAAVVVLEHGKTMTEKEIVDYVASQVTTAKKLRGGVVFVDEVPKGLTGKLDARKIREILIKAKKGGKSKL
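Firefly luciferase (PKLight detection mix) with 10 uM ATP in pH 7.2 imidazole buffer (KCl, MgCl2, Tween 20, BSA). Compounds tested across a concentration series (qHTS). Luminescence read after 8 min at ambient temperature.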
Starred values were filed as active, the others as inactive; i = inactive; ? = inconclusive; nt = no result given; [ ] = remark or other dose. Shown are actives, neighbours in structure and some others; about 3.4% of the full set was active somewhere. Potency is the fitted concentration of half-maximal effect.

SMILES | Bst PK mod | GBA activity | Luciferase inh
O=C(O)c1cc(-c2ccncc2)nc2ccccc12 | nt | nt | 1%[11.4 µM]
CC(C)(C)Nc1cccccc1=O | >57 | >77 | 4%
COc1ccccc1-c1cc(C(=O)Nc2cccnc2)no1 | i | >77 | 13µM*
Cc1c2cccc(Sc3ccccc3)c2c2c3c(cccc13)[S+](c1ccccc1)C2 (stereo not drawn) | nt | nt | 3%[11.4 µM]
N#CCCn1c(=O)c(-c2ccccc2)nc2cnc(N3CCNCC3)nc21 | nt | nt | 0%[11.4 µM]
CC(=O)O[C@H]1C[C@H]2CC[C@@H]3[C@@H](CC[C@]4(C)[C@H](OC(C)=O)[C@H]([N+]5(C)CCCCC5)C[C@@H]34)[C@]2(C)C[C@H]1[N+]1(C)CCCCC1 | nt | nt | 3%[25.5 µM]
O=C(c1csnn1)N1CCC2(CC1)CN(c1ccncc1)C2 | nt | nt | 2%[11.4 µM]
O=C(CSc1ccc(-c2ccc(F)cc2)nn1)N1CCCCC1 | >11 | >77 | -4%
COc1ccc(CNc2ncnc3ccc(-c4c(C)noc4C)cc23)c(OC)c1 | nt | nt | 0%[2.29 µM]
O=c1c(-c2cccs2)nc2cnc(N3CCOCC3)nc2n1Cc1cccs1 | nt | nt | 1%[11.4 µM]
Brc1ccc(-c2nc3ccccc3s2)s1 | ? | nt | 16µM*
CCNC(=O)N1C(=O)C2(OCCO2)c2ccccc21 | >57 | >77 | 0%
Cc1nc2sc(-c3ccccc3)cc2c(=O)n1-n1cccc1 | >57 | >77 | 20µM*
C#CCn1cnc2c(cnn2-c2ccc(C)c(C)c2)c1=O | >57 | 15* | -8%
Cc1ccc(-c2noc(-c3ccccc3C(=O)N3CCN(C)CC3)n2)cc1 | >11 | i | -8%
Cc1csc(NC(=O)c2ccccc2O)n1 | nt | >77 | 25µM*
O=C(Oc1cccc2cccnc12)c1cccs1 | i | >77 | -5%
c1ccc(CCNCc2ccco2)nc1 | nt | nt | 0%[11.4 µM]
COc1ccc(-c2nn(-c3ccccc3)cc2/C=N/n2cnnc2)cc1OC | nt | >77 | ?
O=c1oc2ccccc2cc1-c1nc2ccccc2o1 | ? | >77 | 16µM*
CCc1ccc(NC(=O)C2CC(=O)N=C(N)S2)cc1 (stereo not drawn) | >57 | ? | 0%
CCc1cc2cc(C(=O)Nc3ccccc3F)sc2s1 | >57 | >77 | 5µM*
N#Cc1cc2c(nc1SCc1cccnc1)CCC2 | >57 | >77 | 1%
COC(=O)[C@H]1[C@@H]2C[C@H]3c4[nH]c5ccccc5c4CCN3C[C@@H]2CC[C@@H]1O | nt | nt | 2%
O=C(Nc1ccc2ccccc2c1)c1cnccn1 | nt | >77 | 7.9µM*
SMILES | Bst PK mod | GBA activity | Luciferase inh
O=C(Nc1ccc2c(c1)OCCO2)c1ccc(NC(=O)C2CCCO2)cc1 (stereo not drawn) | nt | ? | 13µM*
Cc1cc(NC(=O)c2ccccc2)sc1C | nt | nt | 13µM*
CN1C(=O)CC(n2c(CO)nc3ccccc32)C1=O (stereo not drawn) | >57 | >77 | -1%
CC1=C(\C=C/C(C)=C/C=C\C(C)=C\C(=O)Nc2ccc(O)cc2)C(C)(C)CCC1 | nt | nt | -2%
O=C(Nc1ccncc1)C1COc2ccccc2O1 (stereo not drawn) | >57 | i | -2%
Cc1ccccc1-c1nc(NCCN2CCOCC2)c2ccccc2n1 | nt | nt | -1%[2.29 µM]
CNc1nc(N2CCc3ccccc32)ncc1F | i | >77 | 16µM*
N=C(N)SCCc1ccccn1 | nt | nt | 0%[11.4 µM]
Cc1ccccc1N=C1NC(=O)CS1 | >57 | >77 | 1%
CN(C)C(=O)CSc1nnc2sc3ccccc3n12 | >57 | >77 | 0%
CCc1c(C)nc2cc(-c3ccc(OC)cc3)[nH]n2c1=O | ? | ? | 20µM*
Cc1cccc(NC(=O)COc2ccc(Br)cc2)n1 | nt | nt | -29%
COC(=O)c1nn(-c2ccc(-c3ccccc3)cc2)cc1O | nt | nt | 3.2µM*
COc1ncc2nc(-c3ccc(F)cc3)c(=O)n(-c3ccccc3)c2n1 | nt | nt | 1%[11.4 µM]
c1ccc2c(c1)nc(-c1ccncc1)n1nnnc21 | 8.9* | >77 | -9%
CCc1ccc(C(=O)COC(=O)CNC(=O)c2ccco2)cc1 | nt | nt | -6%
O=C(Cc1cccs1)Nc1ccc(C(=O)O)cc1 | >57 | >77 | 2%
Cc1ccccc1Nc1ncnc2c1cnn2-c1ccccc1 | nt | nt | 13µM*
CCCNC(=O)OC[C@@H]1O[C@H](CCO/N=C\c2ccc(C(=O)N3[C@H](c4ccc(C)cc4)[C@@H](C)CC[C@H]3C(=O)OC)cc2)C=C[C@@H]1Oc1ccc(OC)cc1 | nt | nt | -1%[11.4 µM]
COc1cccc(-c2nc(NC3CC3)c3ccccc3n2)c1 | nt | nt | 0%[2.29 µM]
Cc1c(C(=O)Nc2ccc(Cl)cn2)oc2ccccc12 | >57 | >77 | 1%
COc1ccc(-c2cc(C(=O)NCCN3CCOCC3)c3ccccc3n2)cc1 | i | nt | ?
CNC/C(Cl)=N/S(=O)(=O)c1ccc(C)cc1 | nt | nt | 0%[11.4 µM]
CCc1ccccc1N1CCN(S(=O)(=O)c2ccc(F)c(C)c2)CC1 | nt | >77 | 0%
COc1cccc(C=Nc2cc(C)on2)c1O | nt | >77 | 2%
SMILES | Bst PK mod | GBA activity | Luciferase inh
CCCSc1nc(N)c2c3c(sc2n1)CN(C)CC3 | >57 | >77 | 2%
COc1ccccc1-c1ccc2ncnc(NCc3cnc(C)cn3)c2c1 | nt | nt | -3%[2.29 µM]
COc1ccc(C2C(C(=O)N3CCN(C)CC3)c3ccccc3C(=O)N2C2CCCCC2)cc1 (stereo not drawn) | >57 | nt | 1%
Cc1noc(C)c1C(=O)N1CCC[C@@]2(CCN(C(=O)Nc3ccccc3)C2)C1 | nt | nt | 0%[11.4 µM]
O=C(Nc1ccccc1N1CCCC1)c1cccnc1 | >57 | >77 | -1%
CCOC(=O)C1=C(c2ccccc2)NC(SCC(=O)NC2CCCCC2)=C(C#N)C1c1ccco1 (stereo not drawn) | >57 | 7.7* | 0%
[O-]/[N+](=C\c1ccncc1)c1ccc(Br)cc1 | nt | nt | 7.9µM*
Cc1cc(C(=O)CN2C(=O)C3CC=CCC3C2=O)c(C)n1-c1ccccc1 (stereo not drawn) | 6* | >77 | 4µM*
CC1CCCC(NC(=O)c2ccc3c(=O)n(CC4CCCO4)c(=O)[nH]c3c2)C1C (stereo not drawn) | >57 | 1.6* | 3%
O=C(Nc1nc2c(s1)CCCC2)c1cccs1 | 9.7* | >77 | 5µM*
O=C(CCCc1nc(-c2ccc(Cl)cc2)no1)Nc1cccnc1 | >57 | nt | -2%
CCOc1ccc(-c2cc(C(=O)NCCCN3CCN(CC)CC3)c3ccccc3n2)cc1 | 10* | >77 | 13µM*
Nc1cccc(OCc2nc(N)nc(N)c2-c2ccc(Cl)cc2)c1 | nt | nt | 5%[11.4 µM]
Oc1ccc(-c2csc(NCc3ccco3)n2)cc1 | i | i | 25µM*
COc1ccc(CC(=O)Nc2cccc(-c3nnc(-c4ccccc4)o3)c2)cc1OC | i | ? | -15%
COc1ccc2c(c1)c(CC(=O)N1CCOCC1)c(C)n2C(=O)c1ccc(Cl)cc1 | nt | nt | 1%
O=C(Nc1ccc(N2CCN(C(=O)c3ccco3)CC2)c(Cl)c1)c1cc2ccccc2o1 | >57 | ? | -3%
COc1cc([C@@H](O)CO)ccc1OS(=O)(=O)O | nt | nt | -2%
CCN1C(=O)[C@H]2[C@H]3[C@H](O)[C@H](O)C/C(=N/OC/C=C(\C)CCC=C(C)C)[C@@H]3CC[C@@H]2C1=O | nt | nt | 0%[11.4 µM]
Nc1nc(N2CCN(C/C=C/c3ccccc3)CC2)nc2ccccc12 | >57 | 8.4* | 2%
COc1ccccc1-c1nc(-c2ccc(Br)cc2)no1 | nt | nt | 13µM*
Cc1ccc(OCC(=O)Nc2cccc(C)n2)c(C)c1 | nt | >77 | 16µM*
O=C(CSc1ncc(-c2ccccc2)n1CC1CCCO1)N1CCCCC1 (stereo not drawn) | >57 | >77 | -4%
COc1ccccc1-c1nc(-c2ccncc2)no1 | i | >77 | 20µM*
O=C(Nc1cccc2ccccc12)c1ccccc1 | nt | nt | 0%[11.4 µM]
COc1ccc(N(CC(=O)Nc2ccc3c(c2)OCCO3)S(=O)(=O)c2c(C)noc2C)cc1 | >57 | 12* | 0%
